Screening results (PubChem BioAssay)
MITF inh – blocks human microphthalmia-associated transcription factor; actives 0.91% (n = 650,000); AlphaScreen MITF homodimerization, bead proximity signal; AID 1259374; inhibition, % at 2.6 µM; O75030; in the data active = inhibition above about 50%
GPR151 activ – human GPR151 activation; Q8TDV0; PathHunter beta-arrestin GPR151 cells, luminescence; activation, % at 11.2 µM; actives 1% (n = 650,000); AID 1508602; in the data active = activation above about 4.9%
TEAD-YAP inh – TEAD-YAP interaction inhibition. inhibition, % at 9.12 µM. HEK-TIYL cells, TEAD-Gal4/YAP UAS-luciferase luminescence. AID 1259422. actives 1.4% (n = 640,000); in the data active = inhibition above about 32%
FBW7 activator – activators of human E3 ligase FBW7. Q969H0. AlphaScreen FBW7–phospho-cyclin E peptide binding, activator screen. normalized activity (activation), % at 26.1 µM. actives 0.13% (n = 650,000); in the data active = normalized activity above about 1.9%;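 also: purified mutant Fbw7 with reduced substrate affinity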
Target sequence (Q969H0 whole entry, looked up): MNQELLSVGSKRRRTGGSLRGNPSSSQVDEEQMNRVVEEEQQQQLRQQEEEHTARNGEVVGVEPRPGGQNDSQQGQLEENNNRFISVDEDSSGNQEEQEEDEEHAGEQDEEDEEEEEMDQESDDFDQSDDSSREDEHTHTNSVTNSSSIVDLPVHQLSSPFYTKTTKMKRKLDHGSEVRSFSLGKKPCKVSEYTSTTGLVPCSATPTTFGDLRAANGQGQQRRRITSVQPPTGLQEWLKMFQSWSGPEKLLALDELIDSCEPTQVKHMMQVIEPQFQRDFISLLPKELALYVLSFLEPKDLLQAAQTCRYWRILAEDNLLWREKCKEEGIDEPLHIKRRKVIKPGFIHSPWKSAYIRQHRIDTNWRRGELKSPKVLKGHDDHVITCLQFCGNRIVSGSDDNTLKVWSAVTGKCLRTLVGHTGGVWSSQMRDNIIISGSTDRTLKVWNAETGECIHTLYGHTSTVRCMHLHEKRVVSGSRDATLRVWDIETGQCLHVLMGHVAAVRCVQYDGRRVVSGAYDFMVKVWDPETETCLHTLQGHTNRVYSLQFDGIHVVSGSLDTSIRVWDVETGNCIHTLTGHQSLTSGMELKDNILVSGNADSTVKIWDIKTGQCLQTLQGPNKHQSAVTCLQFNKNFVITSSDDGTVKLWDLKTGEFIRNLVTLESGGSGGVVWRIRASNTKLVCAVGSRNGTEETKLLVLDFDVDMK
GPR151 confirm – human GPR151 activation, confirmation screen; shares compounds with GPR151 activ; GPR151 PathHunter beta-arrestin cells, luminescence, 90 min; % of EA-reagent control over plate median; activation, % at 11.2 µM; 6,700 tested, under 10 active;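 active = mean percent activation across replicates above the confirmation screen cutoff of 4.91%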
GPR119 ag – GPR119 activation, counter-screen for GPR151 activators. actives 0.3% (n = 6,700). activation, % at 11.2 µM. shares compounds with GPR151 activ. GPR119 PathHunter beta-arrestin cells, luminescence, 90 min; 0 = compound-well median, 100 = enzyme-acceptor control;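 active = mean percent activation in the counterscreen above 29.09%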;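 also: counterscreen on off-target GPR119 to flag nonselective hits from the GPR151 activator screen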
Of the large screens only hits and unclear results are named; the others gave an inactive call (follow-up assays come after a bar, where shown); ! = not active in a repeat. Rows were chosen to be rich in hits. Some 3.5% of all compounds tested hit in one or more screens of this group.

CCOc1cccc2sc(N(CCN(C)C)C(=O)c3cc(Cl)ccc3[N+](=O)[O-])nc12	GPR151 activ 7.1 | GPR151 confirm inactive | GPR119 ag inactive
Cc1ccc(N(CC(=O)Nc2ccccc2F)S(C)(=O)=O)cc1Cl	GPR151 activ 15 | GPR151 confirm inactive | GPR119 ag inactive
O=C(CN1CCCCCC1)N/N=C/c1ccccc1F	GPR151 activ 7.2 | GPR151 confirm inactive | GPR119 ag inactive
OCCOc1ccc(CN2CCN(Cc3ccc(F)c(F)c3)C(CCO)C2)cc1 (stereo not given)	GPR151 activ 6.8 | GPR151 confirm inactive | GPR119 ag inactive
N#CC1=C(N)N(c2c(F)cccc2F)C2=C(C(=O)CCC2)C1c1cccc(Cl)c1 (stereo not given)	none
CCOC(=O)c1sc(-c2ccccc2)cc1NC(=S)NC(=O)CN1C(=O)CCC1=O	GPR151 activ 7.7 | GPR151 confirm inactive | GPR119 ag inactive
O=c1nc(SCc2c(F)cccc2Cl)c2c(n1CCCO)CCCC2	GPR151 activ 5.1 | GPR151 confirm inactive | GPR119 ag inactive
Cc1cccc(NC(=O)CC(C)(C)C)c1C	none
CC(=O)c1ccc(N2CCN(C(=S)Nc3cccc([N+](=O)[O-])c3)CC2)cc1	GPR151 activ 5.2 | GPR151 confirm inactive | GPR119 ag inactive
CCCNc1nc(Nc2ccc3ncccc3c2)ncc1C	none
CN(C)C(C(=O)NC1CCCC1)c1ccc(Cl)cc1 (stereo not given)	GPR151 activ 6.0 | GPR151 confirm inactive | GPR119 ag inactive
CC12C(=O)N(c3ccc(Cl)cc3)C(=O)C1C1C=CC2C1 (stereo not given)	none
COc1ccc(C2(NC(=O)c3snnc3C)CCCCC2)cc1	GPR151 activ 20.4 | GPR151 confirm inactive | GPR119 ag inactive
O=C(NCc1cccnc1)c1cccc(Nc2ccc3ncccc3c2)n1	GPR151 activ 5.3 | GPR151 confirm inactive | GPR119 ag inactive
CCCCN(C)C(=O)CN1C(=O)c2ccccc2S1(=O)=O	none
CCCn1c2ccccc2c2nnc(SCC(=O)Nc3sc4c(c3C(=O)OCC)CCCC4)nc21	none
O=C(NCCCO)c1ccc(OC2CCN(CCc3ccccc3)CC2)cc1	none
Cc1cccc(NS(=O)(=O)c2ccc3[nH]c(=O)sc3c2)c1	none
Cc1cccc(N(CC(N)=O)C2SC(=O)N(Cc3cccc(C(=O)O)c3)C2=O)c1 (stereo not given)	GPR151 activ 10.7 | GPR151 confirm inactive | GPR119 ag inactive
CN(CC(=O)NC1CCCC1)S(=O)(=O)c1ccccc1	none
CSc1nc(C(=O)N2CCc3nnc(CNC(=O)c4cccc(F)c4)n3CC2)cs1	GPR151 activ 5.2 | GPR151 confirm inactive | GPR119 ag inactive
CCOC(=O)c1c(NC(=O)c2ccccc2Cl)sc2c1CC(C)(C)NC2(C)C	none
Cc1ccc(OCCNC(=O)C(=O)NCc2ccco2)cc1	GPR151 activ 6.5, TEAD-YAP inh 32.7 | GPR151 confirm inactive | GPR119 ag inactive
COc1cc2c(cc1OC)CN(CCC(c1ccccc1)c1ccccc1)CC2	none
COCCNCCCOc1ccc(C(C)C)c(C)c1	none
CC(C)NC(=O)CCn1c(=O)oc2ccccc21	GPR151 activ 8.1 | GPR151 confirm inactive | GPR119 ag inactive
CCN(CC)C(=O)C1CCCN(c2nc(NCCN(C(C)C)C(C)C)c3ncn(C(C)C)c3n2)C1 (stereo not given)	none
N/C(CC(=O)Nc1cccc(C(F)(F)F)c1)=N\O	none
Fc1ccc(CNc2ccc3ncc(-c4ccc5c(c4)OCO5)n3n2)cc1	GPR151 activ 8.4 | GPR151 confirm inactive | GPR119 ag inactive
CC(C)Oc1c(Cl)cc(C=O)cc1Cl	GPR151 activ 6.8 | GPR151 confirm inactive | GPR119 ag inactive
CC(C)OC(=O)CSc1nc2cc3c(cc2cc1C#N)OCCO3	none
CCOC(=O)CNC(=O)CSc1nc2[nH]ncc2c(=O)[nH]1	none
CC(N=C1NS(=O)(=O)c2ccccc21)C(=O)NNC(=O)c1cc(-c2ccccc2)n[nH]1 (stereo not given)	none
COC(=O)c1ccc2c(=O)n(CC3CCCO3)c(SCC(=O)Nc3ccc(C)cc3)nc2c1 (stereo not given)	none
CS(=O)(=O)c1ccc2c(c1)SC1=NC(C(F)(F)F)(C(F)(F)F)NC(=O)N12	none
CCOc1cc(C2Nc3cc(C)c(C)cc3NC3=C2C(=O)CC(C)(C)C3)ccc1OC(=O)C1CCCCC1 (stereo not given)	none
Cc1nc2nc(NCc3ccccc3F)[nH]n2c(=O)c1C	GPR151 activ 5.0 | GPR151 confirm inactive | GPR119 ag inactive
CC(C)(S)C(N)C(=O)O (stereo not given)	GPR151 activ 5.1! | GPR151 confirm inactive | GPR119 ag inactive
O=C(NCc1nc2ccccc2[nH]1)c1ccc2nc(Nc3ccc4ncccc4c3)sc2c1	GPR151 activ 6.3 | GPR151 confirm inactive | GPR119 ag inactive
C/C(=N\NC(=O)c1ccc(F)cc1)c1ccccc1	GPR151 activ 5.4 | GPR151 confirm inactive | GPR119 ag inactive
O=C(Cn1c2ccccc2c(=O)c2ccccc21)N1CCN(c2ccc(F)cc2)CC1	none
CSc1nc2[nH]c(=O)cc(O)c2s1	GPR151 activ 5.5 | GPR151 confirm inactive | GPR119 ag inactive
C/C(=N\NC(=O)c1ccc(-n2c(C)ccc2C)cc1)c1ccc[nH]1	none
Cc1cc(C(=O)Nc2ccccc2C(F)(F)F)on1	GPR151 activ 5.3 | GPR151 confirm inactive | GPR119 ag inactive
COc1ccc(C(=O)Nc2ccncc2)cc1[N+](=O)[O-]	none
O=C(COC(=O)c1ccc(OC(F)F)cc1)Nc1cccnc1Cl	GPR151 activ 11.5 | GPR151 confirm inactive | GPR119 ag inactive
Cc1cc(=O)nc2c3ccccc3n(CC(=O)N3CCN(C)CC3)n12	none
CC(=O)Oc1ccc(C(=O)c2ccccc2)c(OC(C)=O)c1	GPR151 activ 5.6 | GPR151 confirm inactive | GPR119 ag inactive
COCCCNc1nc2nonc2nc1N(C)Cc1ccc(F)cc1	GPR151 activ 5.8 | GPR151 confirm inactive | GPR119 ag inactive
CCNc1nc(NCc2nc3ccccc3[nH]2)c2ncn(-c3ccccc3)c2n1	none
CCOc1ccc(CC(=O)Nc2ccc(-c3cn4c(n3)SCC4)cc2)cc1	GPR151 activ 5.1 | GPR151 confirm inactive | GPR119 ag inactive
OCc1ccccc1OCc1cccc2ccccc12	GPR151 activ 5.3 | GPR151 confirm inactive | GPR119 ag inactive
